# Results from PubChem BioAssay AID1117358 (Southern Research Institute, 2015).
# The whole screen tested about 2,300 compounds, of which about 160 (7%) were called active. The rule behind the calls is not given here. A selection follows. Results with a measured potency or affinity are listed apart.
# Assay: viability loss in Vero cells – cytotoxicity control for Vif-APOBEC3G degradation inhibitor project, dose response (AID 1117358)
# Conditions: CellTiter-Glo ATP luminescence, 72 h; series mostly up to 40 µM
row,Compound,outcome
1,O=C1c2ccccc2C(=O)N1CCc1csc(-c2ccc(F)cc2)n1,inactive
2,Cc1cc(-c2cc(-c3ccc(Cl)cc3)nc(N)c2C#N)co1,inactive
3,COc1ccc(Oc2nc(C)cc(C)c2C#N)cc1,inactive
4,O=[N+]([O-])c1cc(/C=N\Nc2nccs2)ccc1O,inactive
5,CC(OC(=O)c1cccs1)C(=O)NCc1ccco1 (stereo not given),inactive
6,CCc1nc(SCC(=O)Nc2ccc(C(=O)O)cc2)n[nH]1,inactive
7,CCc1cccc(NC(=O)Cn2ncn3c(cc4ccccc43)c2=O)c1,inactive
8,COCCNC(=O)COc1ccc(Br)cc1Cl,inactive
9,CSc1cccc(NC(=O)CN(c2cc(C)ccc2C)S(C)(=O)=O)c1,inactive
10,Cn1c(CN2CCOCC2)nc2cc(NC(=O)c3ccc(F)cc3)ccc21,inactive
11,N#Cc1nc(-c2ccco2)oc1N1CCN(c2ccccc2)CC1,inactive
12,CCC(C)(C)n1nnnc1C(c1cc2cc(C)ccc2[nH]c1=O)N1CCCc2ccccc21 (stereo not given),inactive
13,O=C(OCc1ccc(Cl)cc1)c1cnccn1,inactive
14,O=C(CSc1nccn1Cc1ccccc1)Nc1nccs1,inactive
15,Cc1ccc(NC(=O)CCC(=O)NNC(=O)COc2cccc3ccccc23)c(C)c1,inactive
16,CS(=O)(=O)N(CC(=O)NCc1ccc2c(c1)OCO2)Cc1ccccc1,inactive
17,O=C(O)Cc1ccc(C(=O)c2ccccc2)s1,inactive
18,Oc1ccc(/C=N/NC2=NCCCCC2)c(O)c1,inactive
19,CC(=O)C1CCN(Cc2ccccc2)CC1,inactive
20,Cc1ccc(C)n1Cc1ccc(C(=O)O)cc1,inactive
21,Cn1cccc1C(=O)NC(=O)COC(=O)CC12CC3CC(CC(Br)(C3)C1)C2,inactive
22,O=C(COC(=O)c1cc(-c2ccco2)nc2ccccc12)NCc1ccc2c(c1)OCO2,inactive
23,Cc1nc(C(=O)N(C)C)nn1-c1cc(Cl)cc(Cl)c1,inactive
24,CCOC(=O)c1ccc(-n2ncc(C(=O)OCC)c2N)cc1,inactive
25,Cc1ccc(S(=O)(=O)N2CCC(C(=O)Nc3nnc(-c4ccco4)s3)CC2)cc1,inactive
26,CCN(CC)c1ccc(/C=N/n2c(C)cc(C)cc2=O)cc1,inactive
27,CCOc1ccc(Br)cc1/C=N/O,inactive
28,CCOc1ccc(N(CC(=O)NC2CCCCC2)S(=O)(=O)c2c(C)noc2C)cc1,inactive

row,Compound,outcome
1,Cc1onc(-c2ccccc2)c1C(=O)N1CCCc2ccccc21,inactive
2,C=CCn1c(SCC(=O)c2cc(C)n(C(C)COC)c2C)nc2sc(C)c(C)c2c1=O (stereo not given),inactive
3,CCOC(=O)c1ccc(NS(=O)(=O)c2ccc3c(c2)oc(=O)n3C)cc1,inactive
4,Cc1nnc(-c2cnn(-c3ccccc3)c2N)n1Cc1cccc(C(F)(F)F)c1,inactive
5,C/C(=C1\SC(N2CCOCC2)=NC1=O)c1ccccc1,inactive
6,Cc1noc(C)c1C(=O)N1CCN(c2ncccn2)CC1,inactive
7,COc1ccc(NS(=O)(=O)c2cccc(Cl)c2Cl)cc1S(=O)(=O)N1CCCCC1,inactive
8,CCC(=O)N1CCN(c2ccccc2NC(=O)c2cccc(C)c2)CC1,inactive
9,O=C(NCc1ccc(Cl)cc1)c1ccccc1Oc1ccccc1,inactive
10,CCC(=O)NNc1ncnc2ccccc12,inactive
11,COC(=O)c1cccc(NC(=O)c2cccc(OC)c2)c1,inactive
12,COc1cc2c(cc1NC(=O)COC(=O)Cn1cnc3ccccc31)oc1ccccc12,inactive
13,CCOC(=O)N1CCC(Nc2c(-c3ccc(C)cc3)c(=O)c2=O)CC1,inactive
14,Cc1cccc(CCNC(=O)CCc2nc(-c3ccccc3F)no2)c1,inactive
15,O=C(N/N=C/C=C\c1ccco1)c1cccnc1,inactive
16,Cc1cc(C)nc(N(C#N)CN2C(=O)c3ccccc3S2(=O)=O)n1,inactive
17,COC(=O)CSc1nnc(CNC(=O)c2cccs2)n1-c1cc(OC)ccc1OC,inactive
18,COc1ccc(OC)c(-c2cc(C(=O)NCc3cccs3)no2)c1,inactive
19,c1ccc2c(c1)ccc1nnc(SCc3ccc4c(c3)OCO4)n12,inactive
20,CCOC(=O)NC1(NC2CCCCC2)Oc2ccccc2O1,inactive
21,CC(C)(C)NC(=O)C1N(c2cccnc2)C(=O)C2C(C(=O)Nc3ccccc3F)C3(C)C=CC21O3 (stereo not given),inactive
22,O=S(=O)(c1ccc(Cl)s1)N1CCN(Cc2ccccc2)CC1,inactive
23,O=C(CN1CCN(S(=O)(=O)c2ccc(Cl)cc2)CC1)Nc1ccc2c(c1)OCCO2,inactive
24,CCC(C)(C)C1CCc2c(sc(NC(=O)c3ccoc3C)c2C(N)=O)C1 (stereo not given),inactive
25,O=C(CSc1nnc(-c2cccnc2)n1Cc1ccco1)c1ccc(Br)cc1,inactive
26,Cc1c(C(=O)Nc2ccc(Cl)cc2)c2ccccn2c1CCc1ccncc1,inactive
27,C/C(=C/C(=O)NCc1ccccc1)C(=O)O,inactive
